# Measured values from publication PMC7862700, “An all-to-all approach to the identification of sequence-specific readers for epigenetic DNA modifications on cytosine”.
# How the values were obtained:
# Test in all cases: DAPPL (digital affinity profiling via proximity ligation, sequencing); 10 mM Tris-HCl pH 7.5, 50 mM NaCl, 1 mM DTT, 4% glycerol, room temperature, 30 min; GST-TFs on glutathione beads, 16-mer random dsDNA library, 0.1% formaldehyde crosslink after washing; high values mean tight binding
# FEV = molecular target: T1, FEV (Homo sapiens, UniProt Q99581 1-238); settings: protein: recombinant; tags: N-terminal GST; dsDNA, one strand shown
# T1 sequence: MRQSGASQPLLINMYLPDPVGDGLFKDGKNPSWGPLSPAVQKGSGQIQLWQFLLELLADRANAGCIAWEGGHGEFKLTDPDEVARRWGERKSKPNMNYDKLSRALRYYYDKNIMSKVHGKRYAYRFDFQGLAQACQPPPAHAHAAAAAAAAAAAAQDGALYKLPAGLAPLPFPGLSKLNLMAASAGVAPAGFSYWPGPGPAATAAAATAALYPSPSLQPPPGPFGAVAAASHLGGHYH
# Outline: (§1)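 The binding signal reported is, for every hexamer, its read frequency for a factor over its read frequency for the tag-only sample. Reads came from pools of yeast-expressed, GST-fused human transcription factors on glutathione beads, barcoded with DNA and mixed with that sample, which were incubated with 200 nmole of a random double-stranded 16-mer DNA library in Tris/NaCl/DTT/glycerol buffer at room temperature for 30 min. After washing, the pools were crosslinked with 0.1% formaldehyde, proximity-ligated with BsaI/T4 ligase for 1 h at 37 °C, PCR-amplified and sequenced on an Illumina NextSeq500.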
# ETV5 = ETV5 (Homo sapiens, UniProt P41161 1-510); settings: protein: recombinant; tags: N-terminal GST; dsDNA, one strand shown
# Outline: as §1
# HSF1 = HSF1 (Homo sapiens, UniProt Q00613 1-529); settings: protein: recombinant; tags: N-terminal GST; chain copies: 3; dsDNA, one strand shown
# Outline: as §1
# SPIC = molecular target: T2, SPIC (Homo sapiens, UniProt Q8N5J4 1-248); settings: protein: recombinant; tags: N-terminal GST; dsDNA, one strand shown
# T2 sequence: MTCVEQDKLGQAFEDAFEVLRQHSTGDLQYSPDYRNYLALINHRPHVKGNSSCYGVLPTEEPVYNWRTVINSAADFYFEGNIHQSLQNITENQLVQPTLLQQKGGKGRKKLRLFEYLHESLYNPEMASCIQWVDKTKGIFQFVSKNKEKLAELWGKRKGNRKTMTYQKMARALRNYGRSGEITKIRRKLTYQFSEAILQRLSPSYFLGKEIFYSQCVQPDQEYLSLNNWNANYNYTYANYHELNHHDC
# Outline: as §1
# ELF4 = ELF4 (Homo sapiens, UniProt Q99607 1-663); settings: protein: recombinant; tags: N-terminal GST; dsDNA, one strand shown
# Outline: as §1
# ELK4 = molecular target: T3, ELK4 (Homo sapiens, UniProt P28324-2 1-405); settings: protein: recombinant; tags: N-terminal GST; dsDNA, one strand shown
# T3 sequence: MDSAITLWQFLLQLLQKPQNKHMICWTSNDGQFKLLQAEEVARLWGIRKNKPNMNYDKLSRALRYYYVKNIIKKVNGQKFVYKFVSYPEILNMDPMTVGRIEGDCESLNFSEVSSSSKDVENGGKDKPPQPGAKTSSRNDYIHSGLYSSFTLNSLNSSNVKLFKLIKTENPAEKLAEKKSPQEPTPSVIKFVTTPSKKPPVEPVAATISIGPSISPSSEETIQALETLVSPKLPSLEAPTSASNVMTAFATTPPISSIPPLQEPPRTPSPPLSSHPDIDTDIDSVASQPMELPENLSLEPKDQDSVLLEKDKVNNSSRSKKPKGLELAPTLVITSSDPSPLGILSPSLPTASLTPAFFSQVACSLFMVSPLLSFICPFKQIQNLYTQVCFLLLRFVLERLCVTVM
# Outline: as §1
# ELF3 = molecular target: T4, ELF3 (Homo sapiens, UniProt P78545 1-371); settings: protein: recombinant; tags: N-terminal GST; dsDNA, one strand shown
# T4 sequence: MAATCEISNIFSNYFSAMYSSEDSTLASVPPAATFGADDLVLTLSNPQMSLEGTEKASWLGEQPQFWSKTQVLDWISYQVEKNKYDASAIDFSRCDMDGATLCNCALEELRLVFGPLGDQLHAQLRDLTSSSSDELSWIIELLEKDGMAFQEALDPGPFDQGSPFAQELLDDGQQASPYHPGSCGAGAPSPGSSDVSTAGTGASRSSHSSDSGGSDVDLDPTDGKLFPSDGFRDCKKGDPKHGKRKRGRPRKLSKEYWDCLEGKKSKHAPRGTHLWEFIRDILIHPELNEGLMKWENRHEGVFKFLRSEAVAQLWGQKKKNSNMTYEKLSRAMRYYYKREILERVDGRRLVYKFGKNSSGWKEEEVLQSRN
# Outline: as §1
# CRX = CRX (Homo sapiens, UniProt O43186 1-299); settings: protein: recombinant; tags: N-terminal GST; dsDNA, one strand shown
# Outline: as §1
# ETV1 = ETV1 (Homo sapiens, UniProt P50549 1-477); settings: protein: recombinant; tags: N-terminal GST; dsDNA, one strand shown
# Outline: as §1
# ERF = molecular target: T5, ERF (Homo sapiens, UniProt P50548 1-548); settings: protein: recombinant; tags: N-terminal GST; dsDNA, one strand shown
# T5 sequence: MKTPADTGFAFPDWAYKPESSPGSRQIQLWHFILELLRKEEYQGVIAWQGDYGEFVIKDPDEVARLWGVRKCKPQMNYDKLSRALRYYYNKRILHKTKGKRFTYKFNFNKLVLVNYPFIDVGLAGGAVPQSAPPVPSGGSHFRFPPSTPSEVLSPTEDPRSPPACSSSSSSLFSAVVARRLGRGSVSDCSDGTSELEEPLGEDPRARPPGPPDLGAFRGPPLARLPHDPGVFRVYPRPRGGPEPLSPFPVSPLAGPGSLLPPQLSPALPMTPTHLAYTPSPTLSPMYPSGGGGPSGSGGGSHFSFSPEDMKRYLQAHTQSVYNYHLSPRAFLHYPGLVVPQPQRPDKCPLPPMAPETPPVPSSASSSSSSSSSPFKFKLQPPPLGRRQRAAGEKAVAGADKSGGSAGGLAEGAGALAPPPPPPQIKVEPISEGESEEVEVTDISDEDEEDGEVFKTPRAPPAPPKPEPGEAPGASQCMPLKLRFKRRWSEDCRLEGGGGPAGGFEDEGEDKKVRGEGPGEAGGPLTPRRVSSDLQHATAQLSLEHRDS
# Outline: as §1
# ETV3L = molecular target: T6, ETV3L (Homo sapiens, UniProt Q6ZN32 1-361); settings: protein: recombinant; tags: N-terminal GST; dsDNA, one strand shown
# T6 sequence: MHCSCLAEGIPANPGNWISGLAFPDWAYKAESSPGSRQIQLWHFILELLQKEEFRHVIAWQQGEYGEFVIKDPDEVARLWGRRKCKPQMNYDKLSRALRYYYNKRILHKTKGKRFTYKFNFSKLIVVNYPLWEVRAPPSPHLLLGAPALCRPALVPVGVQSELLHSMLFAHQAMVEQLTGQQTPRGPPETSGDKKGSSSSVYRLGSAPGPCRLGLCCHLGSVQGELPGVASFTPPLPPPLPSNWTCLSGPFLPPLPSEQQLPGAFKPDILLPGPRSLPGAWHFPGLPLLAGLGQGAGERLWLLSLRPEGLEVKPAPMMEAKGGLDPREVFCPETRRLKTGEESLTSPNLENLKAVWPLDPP
# Outline: as §1
# ETS2 = molecular target: T7, ETS2 (Homo sapiens, UniProt P15036 1-469); settings: protein: recombinant; tags: N-terminal GST; dsDNA, one strand shown
# T7 sequence: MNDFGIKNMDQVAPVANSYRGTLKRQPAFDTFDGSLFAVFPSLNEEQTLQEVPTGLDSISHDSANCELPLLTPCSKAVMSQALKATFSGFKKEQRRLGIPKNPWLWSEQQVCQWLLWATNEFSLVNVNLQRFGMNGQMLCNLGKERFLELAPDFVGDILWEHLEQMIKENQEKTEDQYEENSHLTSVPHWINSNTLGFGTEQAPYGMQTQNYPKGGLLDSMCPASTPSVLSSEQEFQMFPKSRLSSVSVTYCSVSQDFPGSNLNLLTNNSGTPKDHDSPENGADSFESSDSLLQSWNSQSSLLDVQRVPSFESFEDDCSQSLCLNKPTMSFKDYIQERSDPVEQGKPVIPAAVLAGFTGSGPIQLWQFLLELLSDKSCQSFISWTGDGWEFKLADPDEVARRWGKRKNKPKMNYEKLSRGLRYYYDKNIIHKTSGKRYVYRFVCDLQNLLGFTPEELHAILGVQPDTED
# Outline: as §1
# SPDEF = molecular target: T8, SPDEF (Homo sapiens, UniProt O95238 1-335); settings: protein: recombinant; tags: N-terminal GST; dsDNA, one strand shown
# T8 sequence: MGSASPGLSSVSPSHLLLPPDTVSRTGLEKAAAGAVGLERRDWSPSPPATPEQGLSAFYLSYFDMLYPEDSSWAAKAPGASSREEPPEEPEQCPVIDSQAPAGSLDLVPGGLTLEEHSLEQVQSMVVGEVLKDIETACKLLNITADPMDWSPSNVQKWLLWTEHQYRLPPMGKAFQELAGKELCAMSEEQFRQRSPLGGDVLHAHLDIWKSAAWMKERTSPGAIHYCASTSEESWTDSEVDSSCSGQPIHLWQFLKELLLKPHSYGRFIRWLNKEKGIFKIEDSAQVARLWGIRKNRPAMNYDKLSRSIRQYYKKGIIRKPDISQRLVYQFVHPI
# Outline: as §1
# ETV7 = molecular target: T9, ETV7 (Homo sapiens, UniProt Q9Y603 1-341); settings: protein: recombinant; tags: N-terminal GST; dsDNA, one strand shown
# T9 sequence: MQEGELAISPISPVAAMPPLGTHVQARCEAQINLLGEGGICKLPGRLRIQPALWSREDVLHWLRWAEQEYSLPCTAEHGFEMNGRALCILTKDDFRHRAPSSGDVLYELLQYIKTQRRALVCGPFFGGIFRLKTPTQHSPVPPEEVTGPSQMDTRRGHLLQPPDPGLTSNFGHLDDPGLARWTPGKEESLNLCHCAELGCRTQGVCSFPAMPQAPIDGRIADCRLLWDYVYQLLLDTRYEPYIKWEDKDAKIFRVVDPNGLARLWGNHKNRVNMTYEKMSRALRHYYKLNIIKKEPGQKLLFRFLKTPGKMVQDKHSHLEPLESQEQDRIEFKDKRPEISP
# Outline: as §1
# ELF5 = molecular target: T10, ELF5 (Homo sapiens, UniProt Q9UKW6-2 1-255); settings: protein: recombinant; tags: N-terminal GST; dsDNA, one strand shown
# T10 sequence: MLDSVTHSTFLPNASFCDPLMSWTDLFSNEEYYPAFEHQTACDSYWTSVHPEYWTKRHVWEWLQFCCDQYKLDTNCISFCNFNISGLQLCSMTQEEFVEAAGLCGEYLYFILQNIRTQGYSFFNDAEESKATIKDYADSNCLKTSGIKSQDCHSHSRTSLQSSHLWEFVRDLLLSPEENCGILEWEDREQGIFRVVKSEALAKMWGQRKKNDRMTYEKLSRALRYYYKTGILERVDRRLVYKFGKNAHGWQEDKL
# Outline: as §1
# ETV3 = molecular target: T11, ETV3 (Homo sapiens, UniProt P41162-2 1-143); settings: protein: recombinant; tags: N-terminal GST; dsDNA, one strand shown
# T11 sequence: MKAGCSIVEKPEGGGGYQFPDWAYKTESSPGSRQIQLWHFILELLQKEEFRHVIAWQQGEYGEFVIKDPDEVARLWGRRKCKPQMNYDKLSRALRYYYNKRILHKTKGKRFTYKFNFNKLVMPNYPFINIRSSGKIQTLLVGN
# Outline: as §1
# ETV6 = ETV6 (Homo sapiens, UniProt P41212 1-452); settings: protein: recombinant; tags: N-terminal GST; dsDNA, one strand shown
# Outline: as §1
# Chain of CRX (O43186 whole entry): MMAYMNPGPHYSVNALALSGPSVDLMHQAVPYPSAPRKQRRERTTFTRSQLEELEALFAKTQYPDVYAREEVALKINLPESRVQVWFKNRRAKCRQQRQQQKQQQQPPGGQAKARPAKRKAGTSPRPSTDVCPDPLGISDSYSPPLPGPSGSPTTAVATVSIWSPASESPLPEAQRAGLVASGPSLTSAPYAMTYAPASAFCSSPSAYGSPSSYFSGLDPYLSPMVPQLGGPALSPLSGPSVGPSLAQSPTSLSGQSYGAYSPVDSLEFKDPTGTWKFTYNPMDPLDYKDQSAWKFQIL
# Chain of ELF4 (Q99607 whole entry): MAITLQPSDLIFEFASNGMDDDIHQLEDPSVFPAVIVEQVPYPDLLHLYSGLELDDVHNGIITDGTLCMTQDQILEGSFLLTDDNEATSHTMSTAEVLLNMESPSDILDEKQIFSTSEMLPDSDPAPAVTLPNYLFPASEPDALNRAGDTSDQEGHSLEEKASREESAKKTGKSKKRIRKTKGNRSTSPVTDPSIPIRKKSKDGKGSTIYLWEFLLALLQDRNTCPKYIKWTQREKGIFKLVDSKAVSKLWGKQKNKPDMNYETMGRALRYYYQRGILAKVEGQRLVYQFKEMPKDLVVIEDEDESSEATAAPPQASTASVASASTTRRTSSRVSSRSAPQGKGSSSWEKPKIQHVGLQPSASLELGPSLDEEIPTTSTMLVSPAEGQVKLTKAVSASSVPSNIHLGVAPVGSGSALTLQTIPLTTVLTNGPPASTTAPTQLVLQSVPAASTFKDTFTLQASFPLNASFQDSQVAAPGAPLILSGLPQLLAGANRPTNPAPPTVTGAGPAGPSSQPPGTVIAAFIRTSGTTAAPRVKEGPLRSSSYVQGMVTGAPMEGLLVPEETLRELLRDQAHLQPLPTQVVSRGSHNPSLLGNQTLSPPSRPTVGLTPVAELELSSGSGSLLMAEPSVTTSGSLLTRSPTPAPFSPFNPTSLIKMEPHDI
# Chain of ETV1 (P50549 whole entry): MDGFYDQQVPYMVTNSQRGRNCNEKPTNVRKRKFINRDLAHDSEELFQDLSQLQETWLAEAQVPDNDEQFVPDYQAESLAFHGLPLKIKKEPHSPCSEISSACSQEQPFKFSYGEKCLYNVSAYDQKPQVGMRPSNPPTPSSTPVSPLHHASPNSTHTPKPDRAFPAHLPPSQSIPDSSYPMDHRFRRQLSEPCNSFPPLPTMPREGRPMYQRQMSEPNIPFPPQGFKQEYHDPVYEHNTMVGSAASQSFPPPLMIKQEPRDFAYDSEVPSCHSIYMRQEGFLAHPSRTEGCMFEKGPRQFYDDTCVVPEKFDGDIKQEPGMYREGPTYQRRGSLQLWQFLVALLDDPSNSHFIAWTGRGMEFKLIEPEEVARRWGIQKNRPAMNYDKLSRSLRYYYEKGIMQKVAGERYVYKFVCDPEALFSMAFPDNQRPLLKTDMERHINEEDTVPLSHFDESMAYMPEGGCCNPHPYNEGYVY
# Chain of HSF1 (Q00613 whole entry): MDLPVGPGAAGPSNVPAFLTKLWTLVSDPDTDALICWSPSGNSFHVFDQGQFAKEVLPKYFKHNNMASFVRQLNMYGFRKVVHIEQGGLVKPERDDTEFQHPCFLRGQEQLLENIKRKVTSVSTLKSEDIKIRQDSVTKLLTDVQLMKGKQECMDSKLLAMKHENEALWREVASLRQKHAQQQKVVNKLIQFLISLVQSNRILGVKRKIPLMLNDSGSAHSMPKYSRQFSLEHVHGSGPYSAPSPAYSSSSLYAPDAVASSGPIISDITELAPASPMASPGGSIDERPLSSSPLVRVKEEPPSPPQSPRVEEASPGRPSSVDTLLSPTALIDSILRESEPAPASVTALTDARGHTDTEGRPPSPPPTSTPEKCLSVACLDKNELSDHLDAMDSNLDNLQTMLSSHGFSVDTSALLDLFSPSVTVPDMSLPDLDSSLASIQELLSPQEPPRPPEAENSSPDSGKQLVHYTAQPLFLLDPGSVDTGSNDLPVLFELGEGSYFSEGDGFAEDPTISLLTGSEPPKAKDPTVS
# Chain of ETV5 (P41161 whole entry): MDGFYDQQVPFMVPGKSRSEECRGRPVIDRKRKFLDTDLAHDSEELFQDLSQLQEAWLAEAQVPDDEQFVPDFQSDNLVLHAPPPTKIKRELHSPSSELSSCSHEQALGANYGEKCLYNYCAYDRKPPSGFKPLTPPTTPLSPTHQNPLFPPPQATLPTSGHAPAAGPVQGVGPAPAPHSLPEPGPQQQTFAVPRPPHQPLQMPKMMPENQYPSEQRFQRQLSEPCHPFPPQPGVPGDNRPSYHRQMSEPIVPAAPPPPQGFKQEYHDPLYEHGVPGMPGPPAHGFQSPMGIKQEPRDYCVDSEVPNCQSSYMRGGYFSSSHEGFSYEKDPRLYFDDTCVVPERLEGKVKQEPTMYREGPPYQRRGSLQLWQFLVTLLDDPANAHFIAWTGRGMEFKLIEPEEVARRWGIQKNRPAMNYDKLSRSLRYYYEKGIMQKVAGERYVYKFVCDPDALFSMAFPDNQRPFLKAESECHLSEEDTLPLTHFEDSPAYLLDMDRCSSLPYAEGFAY
# Chain of ETV6 (P41212 whole entry): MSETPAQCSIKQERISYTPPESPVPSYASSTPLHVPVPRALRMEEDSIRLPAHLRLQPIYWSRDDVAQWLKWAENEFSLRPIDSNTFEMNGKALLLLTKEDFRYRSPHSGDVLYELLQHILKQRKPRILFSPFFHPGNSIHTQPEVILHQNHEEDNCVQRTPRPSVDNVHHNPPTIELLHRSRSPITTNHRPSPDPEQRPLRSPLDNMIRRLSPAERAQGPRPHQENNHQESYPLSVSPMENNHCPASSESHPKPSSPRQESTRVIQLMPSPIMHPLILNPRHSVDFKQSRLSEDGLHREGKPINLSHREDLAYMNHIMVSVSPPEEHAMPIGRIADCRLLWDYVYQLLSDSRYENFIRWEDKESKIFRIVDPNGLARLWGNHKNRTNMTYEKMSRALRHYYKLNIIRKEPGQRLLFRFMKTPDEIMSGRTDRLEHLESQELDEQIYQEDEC
Sequence,binding signal (FEV),binding signal (ETV5),binding signal (HSF1),binding signal (SPIC),binding signal (ELF4),binding signal (ELK4),binding signal (ELF3),binding signal (CRX),binding signal (ETV1),binding signal (ERF),binding signal (ETV3L),binding signal (ETS2),binding signal (SPDEF),binding signal (ETV7),binding signal (ELF5),binding signal (ETV3),binding signal (ETV6)
AATAGG,"1.13 fold enrichment (6-mer frequency, TF over GST control)","1.16 fold enrichment (6-mer frequency, TF over GST control)","1.02 fold enrichment (6-mer frequency, TF over GST control)","1.14 fold enrichment (6-mer frequency, TF over GST control)","1.04 fold enrichment (6-mer frequency, TF over GST control)","1.08 fold enrichment (6-mer frequency, TF over GST control)","1.09 fold enrichment (6-mer frequency, TF over GST control)","1.21 fold enrichment (6-mer frequency, TF over GST control)","1.25 fold enrichment (6-mer frequency, TF over GST control)","1.21 fold enrichment (6-mer frequency, TF over GST control)","1.12 fold enrichment (6-mer frequency, TF over GST control)","1.16 fold enrichment (6-mer frequency, TF over GST control)","1.22 fold enrichment (6-mer frequency, TF over GST control)","1.27 fold enrichment (6-mer frequency, TF over GST control)","1.19 fold enrichment (6-mer frequency, TF over GST control)","1.15 fold enrichment (6-mer frequency, TF over GST control)","1.27 fold enrichment (6-mer frequency, TF over GST control)"
TCATGA,–,"1.08 fold enrichment (6-mer frequency, TF over GST control)","1.06 fold enrichment (6-mer frequency, TF over GST control)","1.07 fold enrichment (6-mer frequency, TF over GST control)","1.06 fold enrichment (6-mer frequency, TF over GST control)","1.03 fold enrichment (6-mer frequency, TF over GST control)","1 fold enrichment (6-mer frequency, TF over GST control)","1.07 fold enrichment (6-mer frequency, TF over GST control)","1.14 fold enrichment (6-mer frequency, TF over GST control)",–,"1.03 fold enrichment (6-mer frequency, TF over GST control)","1.04 fold enrichment (6-mer frequency, TF over GST control)",–,"1 fold enrichment (6-mer frequency, TF over GST control)","1.05 fold enrichment (6-mer frequency, TF over GST control)","1.06 fold enrichment (6-mer frequency, TF over GST control)",–
